Only some compounds are listed: those with a hit (about 4.1% of all), similar ones and a draw of the others.
hgDAF-12 ag – agonists of H. glycines DAF-12 nuclear receptor; HEK293 GAL4-hgDAF12 UAS-luciferase reporter, agonist luminescence; normalized to butyrate control; activation, % at 6.8 µM; actives 1.8% (n = 370,000); AID 687014;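 active = activation above a cutoff set at the mean of all screened compounds plus 3 SD, cut at about 10% in these data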;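 note: 0% = DMSO wells and 100% = sodium butyrate wells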
ssDAF-12 act – S. stercoralis DAF-12 activation, primary screen. HEK293 ssDAF-12/GRIP1 lit1-tk-luc reporter, luminescence; % of 3 µM dafachronic acid response. activation, % at 6.8 µM. actives 1% (n = 370,000);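 active = activation above the mean over all tested compounds plus 3 SD, cut at about 0.9% in these data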;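 note: 0% = DMSO-only wells and 100% = 3 µM delta7-dafachronic acid wells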
DAX1 inh-1 – NR0B1 (DAX1) inhibition | P51843 | HEK293 Gal4-DAX1 luciferase reporter, luminescence | inhibition, % at 6.75 µM | actives 0.99% (n = 340,000) | AID 504766;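 active = inhibition above the mean over all tested compounds plus 3 SD, cut at about 4.2% in these data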;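 note: 0% = DAX1-transfected cells with DMSO and 100% = empty-vector control cells with DMSO; inhibition shows as a rise in luminescence from relieved DAX1 repression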
Target sequence (P51843 207-470 limits assumed): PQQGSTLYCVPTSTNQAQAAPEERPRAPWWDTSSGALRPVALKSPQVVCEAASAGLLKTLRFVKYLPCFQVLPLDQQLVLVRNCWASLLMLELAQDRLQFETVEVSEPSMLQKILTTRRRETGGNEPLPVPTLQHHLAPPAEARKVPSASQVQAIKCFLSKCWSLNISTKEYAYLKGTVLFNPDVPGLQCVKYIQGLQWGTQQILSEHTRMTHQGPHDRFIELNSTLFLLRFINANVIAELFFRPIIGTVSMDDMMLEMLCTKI
hcDAF12 agonist – H. contortus DAF-12 activation, primary screen | HEK293 hcDAF-12 lit1-tk-luc reporter, luminescence; 0% DMSO, 100% Δ7-dafachronic acid | activation, % at 6.8 µM | actives 1.4% (n = 370,000) | AID 652067;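 active = activation above the mean of all tested compounds plus 3 SD, cut at about 5.5% in these data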;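 note: 100% = response to 3 µM Δ7-dafachronic acid high control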
DAX1 inh-2 – inhibitors of DAX1 repression of SF-1 activated StAR promoter. HEK293T StAR-luciferase reporter, SF-1/DAX-1 repression relief. inhibition, % at 6.8 µM. actives 1.1% (n = 370,000). AID 652010;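 active = inhibition above the mean over all tested compounds plus 3 SD, cut at about 3.6% in these data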;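 note: 0% = DAX-1 cells with DMSO and 100% = cells lacking DAX-1 with DMSO; higher inhibition means more luminescence from relief of DAX-1 repression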
DAX1 conf – confirmation of human DAX1 (NR0B1) inhibitors | HEK293T StAR-promoter luciferase reporter, SF-1/DAX-1 repression | inhibition, % at 6.8 µM | shares compounds with DAX1 inh-2 | AID 652134 | actives 87% (n = 2,400);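 active = inhibition above the average of every tested compound plus 3 SD, cut at about 3.8% in these data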;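 note: 0% = DAX-1 cells with DMSO and 100% = no DAX-1 control cells with DMSO; active compounds raise luminescence by relieving repression of the StAR reporter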
SF1 AF2mut Luc – counter-screen for DAX1 inhibitors: nonselective inhibitors with SF-1 AF2 mutant. shares compounds with DAX1 inh-2. HEK293 StAR-luciferase, luminescence. inhibition, % at 6.8 µM. actives 78% (n = 2,400). AID 652136;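 active = inhibition above the mean of all tested compounds plus 3 SD, cut at about 3% in these data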;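 note: 0% = DAX-1 transfected cells with DMSO and 100% = cells without DAX-1 with DMSO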
LXR ag – LXR-beta agonism as hcDAF-12 counter-screen. shares compounds with hcDAF12 agonist. HEK293 Gal4-LXR tk-luc reporter, luminescence, 24 h; normalized: DMSO 0%, positive control 100%. activation, % at 6.8 µM. 3,400 tested, under 10 active. AID 743027;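 active = mean percent activation of the reporter above a cutoff set as the average over tested compounds plus their standard deviation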
hcDAF12 ag – confirmation of H. contortus DAF-12 agonists | activation, % at 6.8 µM | HEK293 hcDAF-12 lit1-tk-luc reporter, luminescence; % of Δ7-dafachronic acid response | AID 743032 | actives 61% (n = 3,400) | shares compounds with hcDAF12 agonist;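 active = mean activation across triplicate tests above the threshold derived from the earlier primary screen, cut at about 5.5% in these data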;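 note: 0% = DMSO only wells and 100% = 3 µM Δ7-dafachronic acid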
hgDAF12 ag – hgDAF-12 agonism, confirmation assay | activation, % at 6.8 µM | AID 743050 | HEK293 GAL4-hgDAF12 luciferase reporter, agonist mode; percent of butyrate response | actives 80% (n = 3,300) | shares compounds with hgDAF-12 ag;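 active = mean activation over triplicate wells above the hit cutoff derived from the earlier primary screen, cut at about 11% in these data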;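 note: 0% = DMSO low control and 100% = 2 mM sodium butyrate high control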
LXR ag 2 – LXR-beta agonism as DAF-12 counter-screen; shares compounds with hgDAF-12 ag; HEK293 Gal4-LXR luciferase reporter, 24 h; activation, % at 6.8 µM; 3,300 tested, under 10 active; AID 743051;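 active = mean activation of the triplicate above a set limit carried over from the primary screen, none filed active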
An asterisk follows results filed as active; . = no result shown.

SMILES | hgDAF-12 ag | ssDAF-12 act | DAX1 inh-1 | hcDAF12 agonist | DAX1 inh-2 | DAX1 conf | SF1 AF2mut Luc | hgDAF12 ag | LXR ag 2 | others
Cc1ccc(-c2nc3ccc(Cl)cn3c2Cc2cccc(F)c2)cc1 | 21* | 0 | . | 1 | 6.5* | 9.7* | 4.9* | 11* | 0
COc1ccc(NC(=O)N(C)[C@H]2C[C@H]3c4[nH]c5c(-c6cccc(C)c6)cccc5c4CCN3C(=O)[C@H]2[C@H](C)O)cc1 | -2 | -1 | . | -4 | -1 | . | . | . | .
CCNC(=O)N(C)[C@H]1C[C@H]2c3[nH]c4c(-c5cccc(C)c5)cccc4c3CCN2C(=O)[C@H]1[C@H](C)O | -1 | -1 | . | -2 | -1 | . | . | . | .
Nn1c(SCc2cccc3ccccc23)nnc1-c1cc(-c2ccc(Cl)cc2)n[nH]1 | 2 | -2 | . | -3 | -1 | . | . | . | .
Cc1ccc(C(=O)CSc2cc(C)[nH]c(=O)n2)cc1 | 15* | 0 | 5.0* | 3 | 12* | 11* | 8.3* | 16* | 1
Cc1csc(NC(=O)c2cccc(C)c2C)n1 | 6 | 0 | 1 | 1 | 0 | . | . | . | .
COc1ccc2nc(C(c3ccc(C)cc3)n3c(-c4ccccc4Br)nc4ccccc43)[nH]c2c1 (centres undefined) | 14* | 1 | . | 3 | 5.8* | 8.5* | 5.5* | 17* | 1
Cc1ccc(NC(=S)NC(=O)C2CCCCC2)c(Br)c1 | 18* | 0 | 3 | 6.3* | 9.8* | 7.8* | 7.2* | 15* | 1
O=C(OCc1nc2ccccc2s1)c1cccs1 | 17* | 1.8* | 4.9* | 10* | 5.6* | 15* | 6.3* | 11* | 0 | LXR ag=1;hcDAF12 ag=13*
COc1ccc(OC)c(S(=O)(=O)N2CCCCC2C(=O)N2CCN(Cc3ccc(F)cc3)CC2)c1 (centres undefined) | 0 | -2 | . | -3 | -3 | . | . | . | .
C(=N\Nc1nc2ccccc2s1)/c1ccco1 | 15* | 2.6* | -1 | 17* | 6.7* | 18* | 8.2* | 21* | 1 | LXR ag=2;hcDAF12 ag=12*
CC(=O)Oc1ccc(C(=O)NCCc2ccccc2)cc1 | 15* | 1 | 1 | 4 | 7.2* | 12* | 5.3* | 14* | 1
COc1ccc(-c2ccc(C(=O)Nc3ccccc3)c3occc23)c(C)c1 | 20* | 0 | . | 2 | 6.7* | 10* | 4.2* | 11* | 1
COc1ccc(NC(=O)COC(=O)Cn2cnc3ccccc3c2=O)c(OC)c1 | 3 | -1 | 0 | 0 | 0 | . | . | . | .
Cc1cc(Cl)c2oc(C(=O)N3CCN(C4CCS(=O)(=O)C4)CC3)c(C)c2c1 (centres undefined) | -2 | -1 | 1 | 0 | 0 | . | . | . | .
O=C(CSc1ccc(F)cc1)NC1CCCCC1 | 7 | -1 | 0 | 2 | 1 | . | . | . | .
Cc1csc(NC(=O)c2ccc(C)c([N+](=O)[O-])c2)n1 | 15* | 1 | -1 | 12* | 5.9* | 7.7* | 4.7* | 18* | 1 | LXR ag=2;hcDAF12 ag=10*
COc1ccc(-c2csc(N3C(=O)CNC3=S)n2)cc1 | 17* | 1.1* | -2 | 8.2* | 5.5* | 14* | 6.6* | 16* | 1 | LXR ag=2;hcDAF12 ag=8.8*
COc1cccc(NC(=O)C2CCCN2C(=O)NCc2ccccc2OC)c1 (centres undefined) | -1 | -2 | . | -2 | 0 | . | . | . | .
Cc1ccc(C(=O)Nc2ccc3c(c2)OCO3)cc1Cl | 18* | 0 | 4.8* | 6.1* | 11* | 11* | 6.6* | 20* | 1

Source: PubChem (The Scripps Research Institute Molecular Screening Center)
